Data on 21 compounds can be found in PubChem BioAssay (NCI).

The nature of assay [1]: NCI Yeast Anticancer Drug Screen. Data for the rad50 strain (AID 155).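 Note: 0% = growth of vehicle-only cultures of the same strain.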 Particulars: S. cerevisiae rad50 strain growth inhibition; at 50.0 µM; hits give high values. Put shortly:
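Inhibition values express reduced yeast growth in compound-treated cultures relative to vehicle-treated controls.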

Assay [2] is described as follows: NCI Yeast Anticancer Drug Screen. Data for the mec2-1 strain (AID 157). The settings on record: S. cerevisiae mec2-1 strain, at 50.0 µM, hits give high values. Put shortly:
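Readout is yeast growth inhibition, normalised to vehicle-treated controls, in the mec2-1 strain exposed to compound.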

Assay [3] can be described thus: NCI Yeast Anticancer Drug Screen. Data for the sgs1 mgt1 strain (AID 161).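 Note: 0% = growth of cultures given vehicle only.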 Particulars: S. cerevisiae sgs1 mgt1 strain, at 50.0 µM, hits give high values. Put shortly:
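Percent growth inhibition was derived by comparing compound-exposed mutant yeast with vehicle-exposed cultures. The strain carries alterations in DNA damage repair.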

Assay [4] in a line: NCI Yeast Anticancer Drug Screen. Data for the cln2 rad14 strain (AID 165).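 Note: 0% = growth equal to vehicle treated cultures.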 The settings on record: S. cerevisiae cln2 rad14 strain, at 50.0 µM, hits give high values. Put shortly:
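Relative to vehicle controls, growth inhibition of compound-treated cln2 rad14 yeast was recorded.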

Assay [5] in a line: NCI Yeast Anticancer Drug Screen. Data for the bub3 strain (AID 167). The settings on record: S. cerevisiae bub3 mutant strain, at 50.0 µM, hits give high values. In a few lines: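 Steps: expose the mutant yeast strain to compound; grow alongside vehicle-treated cultures; measure growth; express inhibition against the vehicle cultures.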
Assay [6] can be described thus: NCI Yeast Anticancer Drug Screen. Data for the mlh1 rad18 strain (AID 175). The settings on record: S. cerevisiae mlh1 rad18 strain growth inhibition; at 50.0 µM; hits give high values. Put shortly:
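Test agents were incubated with a yeast strain of defined genotype (DNA damage repair defect). Inhibition of growth was derived by comparison with vehicle-exposed cultures.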

About 79,000 compounds went through this panel and 15% of them were active in at least one assay; those are over-represented in the sample as a whole. A number with no mark means an inactive call. The source made the active and inactive calls. Cut-off read from the data, not from the text of the source: active = growth inhibition above about 70%; inactive = the rest.

For the compound `Cc1cc(=O)n(NC(N)=O)c(C)c1C(=O)O`, the growth inhibition in assay [1] was -0.8%; in assay [2], 0.45%; in assay [3], -13.8%; in assay [4] it was -29.5%; in assay [5] it was -1.3%; in assay [6], -5.45%.
As for `CCc1cc(C)cc(CC)c1N`, the growth inhibition in assay [1] is 5.45%; in assay [2], -14.2%; in assay [3] it was -8.55%; in assay [4], -24.6%; in assay [5] it was 20.9%; in assay [6] it was 3.8%.
Turning to `Cc1c(-c2ccccc2)c2ccccc2n1C`, the growth inhibition in assay [1] was 38.1%; in assay [2], 8.55%; in assay [3], 10.4%; in assay [4], 20.3%; in assay [5], 20.6%; in assay [6] it was 22.5%.
As for `Cc1cccc(Cl)c1OCC(=O)O`, the growth inhibition in assay [1] is -1.25%; in assay [2], -8.55%; in assay [3], -1.95%; in assay [4], -35.8%; in assay [5] it was -20.8%; in assay [6], -13.2%.
Take `CC(C)C1C(O)C23CCC4C(C)(CO)CCCC4(C)C2CC13` (stereo unspecified): the growth inhibition is -7.15% in assay [1]; -6.85% in assay [2]; -22.6% in assay [3]; -15.4% in assay [4]; -24.1% in assay [5]; -8.75% in assay [6].
Regarding `Cc1nc2cnc(N)nc2nc1C`, the growth inhibition in assay [1] was -6.85%; in assay [2], -16.9%; in assay [3], -3.65%; in assay [4], -40.4%; in assay [5], 0.8%; in assay [6], 0.75%.
On to `N#CC1C[C@@H]2CC3(CCC2CN1C(=O)c1ccccc1)OCCO3` (stereo partly specified), for which the growth inhibition is 8.25% in assay [1]; -9.6% in assay [2]; -12.1% in assay [3]; -24.6% in assay [4]; 0.9% in assay [5]; -14% in assay [6].
For the compound `CC(C)=C1C=CC=C1`, the growth inhibition in assay [1] is -8%; in assay [2], 0.65%; in assay [3], 1.6%; in assay [4] it was -5%; in assay [5] it was 9.4%; in assay [6], -6.95%.
On to `O=C(Nc1ccc(Cl)cc1)c1cc2c(cc1Cl)Sc1nccn1S2(=O)=O`, for which the growth inhibition in assay [1] was -4.85%; in assay [2] it was -11.7%; in assay [3] it was -1.65%; in assay [4] it was -25.4%; in assay [5], 2.35%; in assay [6], 16.9%.
On to `CCN1CC(O)c2cc(N=NC(N)=O)c(O)cc21` (stereo unspecified), for which the growth inhibition in assay [1] is -3.3%; in assay [2], 14.9%; in assay [3] it was 3.1%; in assay [4] it was -8.85%; in assay [5] it was 3.85%; in assay [6] it was 23%.
Take `COCCOC(=O)c1ccccc1C`: the growth inhibition in assay [1] was 8.7%; in assay [2] it was 2.35%; in assay [3], 0.3%; in assay [4], -27.6%; in assay [5], 11.8%; in assay [6], 0.55%.
Consider `CC(=O)Nc1cccc(S(=O)(=O)c2cccc(NC(C)=O)c2)c1`, for which the growth inhibition was -9.8% in assay [1]; -10.1% in assay [2]; -7.55% in assay [3]; -66.5% in assay [4]; 8.1% in assay [5]; -10.3% in assay [6].
As to `CN(C)c1ccccc1C(=O)N/N=C/c1ccc(F)cc1`, the growth inhibition in assay [1] is -4.7%; in assay [2], -31.3%; in assay [3] it was -6.55%; in assay [4] it was -13.8%; in assay [5], -14.9%; in assay [6], -6%.
With `Nc1nc2c(=O)[nH]c(=O)[nH]c2n1C1OC(CO)C(O)C1O` (stereo unspecified), the growth inhibition in assay [1] was 4.7%; in assay [2], -3.9%; in assay [3] it was 0.35%; in assay [4], 4.9%; in assay [5] it was 14.2%; in assay [6], -6.1%.
Take `O=C(c1ccc2c(c1)no[n+]2[O-])N(CCO)CCO`: the growth inhibition in assay [1] was 58.8%; in assay [2], 8.45%; in assay [3], 47.1%; in assay [4] it was 92.5% (active); in assay [5] it was 28.4%; in assay [6], 19.9%.
As to `CCC(Nc1ncnc2nc[nH]c12)C(=O)O` (stereo unspecified), the growth inhibition in assay [1] was -7.5%; in assay [2] it was -14.2%; in assay [3], -17.4%; in assay [4], -20.4%; in assay [5] it was -23.6%; in assay [6], 14%.
In the case of `Cc1ccc(NC(=O)OCCN(C)C)cc1Cl`, the growth inhibition is -6.75% in assay [1]; -25.8% in assay [2]; 16.4% in assay [3]; 11.1% in assay [4]; 8.2% in assay [5]; -4.6% in assay [6].
Consider `Cc1ccc(/C(=C/CN2CC3CCC(CC3)C2)c2ccccc2)cc1`, for which the growth inhibition is -1.15% in assay [1]; -4.5% in assay [2]; 11.9% in assay [3]; -14.3% in assay [4]; 10.4% in assay [5]; -13.8% in assay [6].
On to `CCOC(=O)CC(c1ccccc1)C(C#N)(c1ccccc1)N(C)C` (stereo unspecified), for which the growth inhibition in assay [1] was 27.9%; in assay [2], 19.5%; in assay [3] it was 40.8%; in assay [4], 18%; in assay [5], 30.4%; in assay [6], 33.5%.
For `C/C(=N\NC(C)(C)C)c1sc(-c2nc(C)c(/C(C)=N/NC(C)(C)C)s2)nc1C`, the growth inhibition is 46.5% in assay [1]; 3.9% in assay [2]; -7.5% in assay [3]; -20.6% in assay [4]; 22.1% in assay [5]; 21.8% in assay [6].
On to `CC1CC/C(=N\O)CCCCC(=O)O1` (stereo unspecified), for which the growth inhibition in assay [1] is -3.45%; in assay [2], -0.35%; in assay [3], 2.15%; in assay [4], -33.4%; in assay [5], 2.9%; in assay [6] it was 0.85%.
